According to PubChem BioAssay AID651821 (The Scripps Research Institute Molecular Screening Center, 2012):
The whole screen tested about 370,000 compounds, of which about 4,700 (1.3%) were called active. Many of the other results were omitted from the sample, so actives are more common in it than they were. Values without a mark were called inactive.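 Rule for the calls: active = inhibition above the plate cutoff, the mean of all test compounds on that plate plus 3 SD (cut at about 35% in these data); inactive = the rest.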

Test: small molecules binding CAG repeat RNA – biochemical, fluorescence, primary screen (AID 651821);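 note: 0% = DMSO alone and 100% = 100 µM mitoxantrone as full dye displacement; higher means more dye released from RNA so lower well fluorescence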
Settings: r(CAG) RNA repeat, TO-PRO-1 dye displacement fluorescence; at 3 µM; hits give high values

Structure (SMILES)	inhibition
Cc1oc2c(F)c(F)c(F)c(F)c2c1S(=O)(=O)Nc1cccc(C(F)(F)F)c1	53.7% (active)
COC(=O)c1cnn2c(C(F)(F)F)cc(-c3ccco3)nc12	10.2%
CCOc1cc(C)ccc1OCc1nnc(SCC(=O)Nc2cccc(C(=O)O)c2)n1-c1ccccc1	42% (active)
O=C(CN1CCCc2ccccc21)NCc1ccc(F)cc1	5.24%
COc1ccc(F)cc1S(=O)(=O)NCC(c1ccc2c(c1)OCO2)N1CCN(C)CC1 (stereo unspecified)	-3.68%
Cc1ccc2nc(SCC(=O)N3CC(C)OC(C)C3)nc(=O)n2c1 (stereo unspecified)	-10.3%
COc1ccc(C(=O)CSc2nnc(-c3cnccn3)n2-c2ccc(C)cc2)cc1	4.26%
COc1ccc(Cn2cc(COC(=O)N(C)Cc3ccccc3)nn2)cc1	-0.97%
CCc1ccc(OC(C)C(=O)Nc2ccc(S(=O)(=O)Nc3cc(C)on3)cc2)cc1 (stereo unspecified)	36.2% (active)
CCOC(=O)c1c(NC(=O)C2CC=CCC2C(=O)O)sc(C)c1CC (stereo unspecified)	34.6% (active)
O=C(N/N=C/c1cccnc1)c1cc2ccccc2cc1O	46.1% (active)
Cc1cc(C)c2nc(-c3ccco3)cc(C(=O)O)c2c1	67.3% (active)
COc1cccc(NC(=O)N(C)C[C@@H]2OCc3cn(nn3)CCCC(=O)N([C@@H](C)CO)C[C@H]2C)c1	1.49%
CC(NCc1ccco1)C(=O)N1CCCCC1 (stereo unspecified)	2.88%
O=C(N1CCOCC1)N1CC[C@H]2[C@H](CCCN2Cc2ccc(F)cc2)C1	-0.35%
Cc1coc2cc3oc(=O)c(CCC(=O)O)c(C)c3cc12	-1.41%
Cc1nnc(NC(=O)Nc2ccc(Cl)c(Cl)c2)s1	41.7% (active)
Cc1ccc(-c2nn(-c3ccccc3)cc2/C=C2\SC(=S)N(CCCCCC(=O)O)C2=O)o1	48.8% (active)
CCN(CC(=O)Nc1ccccc1C(F)(F)F)C(=O)C1CCN(C(=O)Nc2ccccc2)CC1	-1.69%
Cc1ccc(-c2nnc(SCC(=O)N/N=C/c3cccs3)n2-c2ccc(C)cc2)cc1	2.97%
O=C(Nc1ccc(Br)cc1)OCCN1C(=O)CCC12CCC(c1ccccc1)CC2 (stereo unspecified)	5.9%

Structure (SMILES)	inhibition
CCOC(=O)[C@@]12CN(C(=O)OC(C)(C)C)CC=C1N(Cc1ccc(OC)cc1)C(=O)[C@H]2CC(=O)NCc1ccc(OC)c(OC)c1	1.18%
CCC(=O)OCCCN1C(=O)CCC12CCC(c1ccccc1)CC2 (stereo unspecified)	-0.66%
O=C(/C=C/c1cn(-c2ccccc2)nc1-c1ccc2c(c1)OCCO2)NCCCN1CCOCC1	-0.21%
O=C(CN(c1cc(C(F)(F)F)ccc1Cl)S(=O)(=O)c1ccccc1)NCc1cccnc1	-7.03%
CCOC(=O)C1=C(C)NC(SC)=NC1c1ccccc1 (stereo unspecified)	0.67%
Cc1ccc(NC(=O)CSc2nc(CSc3ccc(C)cc3)cc(=O)[nH]2)cc1	45.1% (active)
COc1ccc(C2C(C#N)=C(N)Oc3n[nH]c(C)c32)cc1CN1CCN(c2ccc(F)cc2)CC1 (stereo unspecified)	0.94%
CS(=O)(=O)c1ccccc1C(=O)Nc1ccc2sccc2c1	2.53%
C[C@H]1CN([C@@H](C)CO)C(=O)CCCn2nncc2CO[C@@H]1CN(C)Cc1ccc(Oc2ccccc2)cc1	1.78%
COc1ccc(-c2cc(=O)oc3cc(OCC(=O)N(C)C4CCS(=O)(=O)C4)ccc23)cc1 (stereo unspecified)	-1.96%
COC(=O)C1=C(C)N(Cc2ccccc2C(F)(F)F)C(=NCc2ccc(OC)cc2)NC1c1cccc(C(F)(F)F)c1 (stereo unspecified)	1.76%
Cn1c(SCc2nc3ccccc3s2)nnc1-c1ccc2c(c1)OCO2	-0.18%
O=C(Nc1ccc(S(=O)(=O)N2CCOCC2)cc1)c1ccc2ncsc2c1	5.29%
O=C(CSc1nc2c(c(=O)[nH]1)CCCC2)N1CCCCC1	3.54%
CCCCN1C(=O)/C(=C2/C=CC=CN2C)SC1=S	-1.7%
N#CCC(=O)Nc1ccc(C(=O)OCC(=O)Nc2sc3c(c2C#N)CCCC3)cc1	37.6% (active)
COc1ccccc1CCNC(=O)C1CCN(C(=O)/C=C/c2ccccc2)CC1	-7.33%
COc1ccc(Cc2nnc(SCC(=O)Nc3ccc(C)c(Cl)c3)[nH]c2=O)cc1	70.4% (active)
CCOC(=O)[C@]12CCCCC/C=C\1N(Cc1ccc(OC)cc1)C(=O)[C@H]2CC(=O)NCCCN1CCCC1=O	0.52%
C=CCn1c(SCC(N)=O)nnc1-c1ccccc1OC	2.58%
Cc1c(C)c2c(OCC(=O)NCCCO)cc3c(c2oc1=O)CCC(C)(C)O3	-6.81%

Structure (SMILES)	inhibition
COc1ccc(N(CC(=O)Nc2ccc(C)cc2C)S(=O)(=O)c2ccccc2[N+](=O)[O-])c(OC)c1	7.1%
Cc1ccc(C(=O)N(Cc2ccccn2)CC2CCCO2)cc1 (stereo unspecified)	-0.73%
CSCCC1NC2(C(=O)Nc3ccc(Cl)cc32)[C@@H]2C(=O)N(C3CCCC3)C(=O)[C@H]12 (stereo partly specified)	-2.44%
CCc1ccc(-n2c(=S)sc3c(=O)n(-c4ccccc4OC)c(=S)[nH]c32)cc1	9%
COc1ccc(C(CNC(=O)c2cccc(NS(=O)(=O)c3ccc(C)c(F)c3)c2)N2CCCC2)cc1 (stereo unspecified)	2.37%
O=C(c1cccc(C(F)(F)F)c1)N1CC[C@H]2[C@H](CCCN2Cc2cc(F)cc(F)c2)C1	-2.78%
COC(=O)C1=C(C)N(Cc2ccccc2C(F)(F)F)C(=NCc2ccc(C(F)(F)F)cc2)NC1c1ccc(F)cc1 (stereo unspecified)	1.68%
COCCNc1cc(NCCOC)c([N+](=O)[O-])cc1[N+](=O)[O-]	1.02%
CN1CCN(S(=O)(=O)c2cccc(C(=O)Nc3cccc(S(N)(=O)=O)c3)c2)CC1	1.84%
O=C(c1cnn(-c2ccc(Cl)cc2)c1)c1ccccc1O	2.23%
O=C(CCCOc1ccccc1)Nc1cccc(C(=O)O)c1	6.14%
Cc1ccc(C(=O)Nc2ccccc2-c2ccccc2)cc1S(=O)(=O)Nc1ccccc1	17.1%
NS(=O)(=O)c1ccc(NC(=O)COC(=O)C2(c3ccc(F)cc3)CCCC2)cc1	18.1%
Cc1[nH]nc2c1C(c1ccc(Br)cc1)NC2=O (stereo unspecified)	2.38%
Cc1cc(C)cc(OCC(=O)Nc2cc(NC(=O)COc3cc(C)cc(C)c3)cc(C(=O)O)c2)c1	61.8% (active)
c1csc(-c2nnc(SCc3nc4ccccc4[nH]3)o2)c1	0.42%
O=C(CSc1nc2ccccc2n1Cc1ccccc1)NNC(=S)Nc1ccccc1	31.7%
CCCc1cc(=O)[nH]c(SCC(=O)Nc2ccc(C(=O)Nc3ccccc3OC)cc2)n1	31.1%
Cc1ccc(S(=O)(=O)NNC(=O)/C=C/c2cccc(F)c2)cc1	3.74%
Cc1ccc(S(=O)(=O)N/N=C(\c2ccccc2)C2CC2)cc1	-0.89%
COC(=O)c1cccc(NC(=O)CSc2nc(C)cc(=O)[nH]2)c1	6.31%

Structure (SMILES)	inhibition
CC(C)CNc1cccc2c1S(=O)(=O)N[C@H](CC(C)C)CO2	-1.29%
COC(=O)c1cc2c(c3c4ccccc4n(S(=O)(=O)c4cccc(C)c4)c13)C(=O)N(Cc1ccccc1)C2	15.1%
O=C(O)c1cccc(NC(=O)c2cc(-c3cccc(Cl)c3)nc3ccccc23)c1	49.4% (active)
COc1cc(NS(=O)(=O)c2ccc(N/C=C(\C=O)c3nc4cc(Cl)ccc4o3)cc2)nc(OC)n1	60.3% (active)
O=C(CSc1nnc(COc2ccccc2)n1-c1ccc(Cl)cc1)Nc1ccc2c(c1)OCO2	5.42%
C=CCN(C(=O)[C@@H](CCCC)[C@@H](O)c1ccc(Cl)cc1)c1ccccc1	-0.19%
O=C(CSc1nnc(-c2cccc(Cl)c2)n1Cc1ccco1)Nc1ccc(OCc2ccccc2)cc1	8.04%
Cc1ccc(C2=CCN(C)C(=O)N2c2ccc(Cl)cc2)cc1	6.97%
Cc1ccc(S(=O)(=O)N2[C@@H](c3ccc(Br)cc3)C(C(=O)O)=C[C@H]2CC2CCCC2)cc1	82.8% (active)
O=C(O)c1ccccc1-c1ccccc1C(=O)Nc1ccccc1Br	1.52%
O=S1(=O)c2c(cccc2N2CCCCC2)O[C@H](COCc2ccccc2)CN1C1CC1	5.4%
Cc1ccc2nc(N3C(=O)C(O)=C(C(=O)c4ccco4)C3c3cccc(O)c3)sc2c1 (stereo unspecified)	72.6% (active)
COC(=O)c1c(-c2ccc(OC)cc2)c2c(c3c4cc(OC)ccc4n(S(=O)(=O)c4ccc(F)cc4)c13)C(=O)N(C)C2	14.1%
CCC(C)n1[nH]c(=O)cc1N (stereo unspecified)	-0.11%
Cc1cc2nc(-c3ccc(F)cc3)c(Cc3ccsc3)n2c(C)c1Br	5.76%
C/C(=N/NC(=O)c1cc(Cl)ccc1O)C12CC3CC(CC(C3)C1)C2	14.9%
O=c1oc(-c2ccccc2NS(=O)(=O)c2ccc(Cl)cc2)nc2ccccc12	39.1% (active)
CC1CCN(c2ccc(C(=O)O)cc2NS(=O)(=O)c2ccc(Br)s2)CC1	33%
